From PubChem BioAssay (Tox21) come the findings set out here.

“And” between values parts separate entries of the source, which are not always exact repeats. Equal values may be shown once. Inconclusive results are not listed. The source made the active and inactive calls. Unless noted, the call rests on the fitted dose curve.

Test [1] in a line: Nuclear factor erythroid 2-related factor 2/antioxidant responsive element (Nrf2/ARE) small molecule agonists: qHTS cell viability counter screen in human keratinocytes (AID 1919968; active means well fitted cell-killing curve with a large enough effect in the repeat runs; further: nearly all actives have a fitted effect of over 55% in size; further: potency means the concentration at half of the fitted maximal effect). A digest of the protocol:
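Parallel cytotoxicity read: KeratinoSens HaCaT cells, compound treatment 23 h, viability by CellTiter-Fluor fluorescence 1 h post-reagent.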

A short description of test [2]: Nuclear factor erythroid 2-related factor 2/antioxidant responsive element (Nrf2/ARE) small molecule agonists: luciferase reporter gene qHTS assay in human keratinocytes (AID 1919969). Further: nearly all actives have a fitted effect of over 35% in size.
Test [3] deals with Gonadotropin-releasing hormone receptor (Homo sapiens) (UniProt P30968). Briefly: Human gonadotropin-releasing hormone receptor (GnRHR) small molecule agonists, calcium flux assay in GnRHR-HEK293 cells (AID 1920063). Further: nearly all actives have a fitted effect of over 35% in size. A digest of the protocol:
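Calcium flux, agonist mode, human GnRHR stably integrated in HEK293; dye 1 h at 37 C before compound; Ex/Em=480/540 kinetic read, 3 min; 15 concentrations, triplicate.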

Test [4] can be described thus: G protein-coupled receptor (GPCR) small molecule agonists, calcium flux assay: HEK293 wild type cell line counter screen (AID 1920065). Put shortly: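 Non-specific calcium responders were flagged by adding DMSO-dissolved compounds to dye-loaded cells and reading 480/540 nm fluorescence each second for 3 min; ATP served as positive control.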
Test [5] can be described thus: p53 small molecule agonists, cell-based qHTS assay with human liver microsomes (AID 1963577).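 Further: p53 response element beta-lactamase reporter cells with liver microsomes plus NADPH.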 A digest of the protocol:
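With metabolic activation: human liver microsomes (0.5 mg/mL final) plus NADPH (0.5 mg/mL final) added alongside compounds to p53RE-bla cells; 16 h 37 C exposure; beta-lactamase read by LiveBLAzer fluorescence.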

Test [6] is described as follows: p53 small molecule agonists, cell-based qHTS assay with rat liver microsomes (AID 1963578). Put shortly: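 Metabolic activation by rat liver microsomes and NADPH, each 0.5 mg/mL final, added right after compounds to p53RE-bla reporter cells (4,000/well, plated 5 h earlier). 16 h at 37 C, then LiveBLAzer substrate for 2 h at room temperature in the dark; fluorescence read-out.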

Test [7] can be described thus: p53 small molecule agonists, cell-based qHTS assay with human liver microsomes: qHTS cell viability counter screen (AID 1963579). Further: nearly all actives have a fitted effect of over 45% in size. Put shortly: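 Metabolic activation used human liver microsomes and NADPH, both 0.5 mg/mL final, over 16 hours at 37 C on p53RE-bla cells (4,000/well). Cytotoxicity measured by CellTiter-Glo luminescence, 30 min at room temperature.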
Test [8] can be described thus: p53 small molecule agonists, cell-based qHTS assay with rat liver microsomes: qHTS cell viability counter screen (AID 1963580). Further: nearly all actives have a fitted effect of over 45% in size. A digest of the protocol: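 Cytotoxicity counter screen: intracellular ATP measured by CellTiter-Glo luminescence in the same wells as the beta-lactamase reporter read, on HCT-116 p53RE-bla cells exposed 16 h at 37 C to compounds with rat liver microsomes and NADPH, each 0.5 mg/mL final.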

Test [9] in a line: p53 small molecule agonists, cell-based qHTS assay: qHTS cell viability counter screen (AID 1963581). Further: nearly all actives have a fitted effect of over 45% in size. Put shortly:
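Multiplexed with the reporter read, a CellTiter-Glo step (30 min, room temperature) gauges ATP-based viability of HCT-116 p53RE-bla cells after 16 h compound incubation at 37 C.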

Test [10] is described as follows: p53 small molecule agonists, cell-based qHTS assay (AID 1963582; active means well fitted activation curve with a large enough effect in the signal ratio in the repeat runs, not every such curve was filed as active; the % refers to the signal ratio). Put shortly:
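Beta-lactamase reporter cells (p53RE-bla) treated with compounds for 16 h at 37 C; FRET substrate, 2 h, room temperature; fluorescence intensity.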
In general terms: qHTS replaces the single test concentration by a dilution series.

The target of test [11] is 5-hydroxytryptamine receptor 2A (Homo sapiens) (UniProt P28223). The test is described as follows: 5-hydroxytryptamine receptor 2A (HTR2A) small molecule antagonists, cell-based qHTS assay (AID 1963586). Further: nearly all actives have a fitted effect of over 45% in size. Put shortly:
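CHO cells stably expressing human HTR2A were plated for 18 h at 37 C, then loaded with calcium dye for 1 h. Compounds were preincubated 5 min at room temperature before DOI (4 nM solution) was added. Kinetic fluorescence was read for 3 min.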

Test [12] shares this target. Briefly: 5-hydroxytryptamine receptor 2A (HTR2A) small molecule agonists, cell-based qHTS assay (AID 1963587). Further: nearly all actives have a fitted effect of over 30% in size. Put shortly:
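CHO cells stably expressing human HTR2A, plated 18 h, loaded with calcium dye 1 h at 37 C. Agonist mode: compounds added and intracellular calcium fluorescence recorded kinetically for 2 min at 1 sec intervals.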

The target of test [13] is Muscarinic acetylcholine receptor M1 (Homo sapiens) (UniProt P11229). The test is described as follows: Cholinergic receptor muscarinic 1 (CHRM1) small molecule antagonists, cell-based qHTS assay (AID 1963588). Further: nearly all actives have a fitted effect of over 40% in size. A digest of the protocol:
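Compounds were tested at 15 concentrations in three independent runs. Dye-loaded CHRM1-CHO cells were exposed 5 min at room temperature before stimulation by acetylcholine added at 50nM. Intracellular calcium was read kinetically on FDSS for 3 min.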

Test [14] shares this target. The test is described as follows: Cholinergic receptor muscarinic 1 (CHRM1) small molecule agonists, cell-based qHTS assay (AID 1963589). Further: nearly all actives have a fitted effect of over 35% in size. A digest of the protocol: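 qHTS, 15-point titration, 3 independent runs: compounds pin-transferred onto dye-loaded CHRM1-CHO cells (human M1), calcium fluorescence followed every second to detect agonism.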
Test [15] can be described thus: cAMP Responsive Elements (CRE) small molecule agonists, cell-based qHTS assay (AID 1963590). A digest of the protocol:
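Quantitative HTS for CRE agonists: HEK 293T CRE-bla cells, overnight plating, 3 h compound incubation at 37 C/5% CO2, then 2 h room-temperature LiveBLAzer B/G FRET substrate loading.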

A short description of test [16]: cAMP Responsive Elements (CRE) small molecule antagonists, cell-based qHTS assay (AID 1963591; active means well fitted inhibition curve with a large enough effect in the signal ratio in the repeat runs, not every such curve was filed as active; the % refers to the signal ratio). Put shortly: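 Fluorescence intensity from cleaved LiveBLAzer B/G substrate (2 h, room temperature) quantified CRE-bla activity in HEK 293T cells exposed 3 h to compound with 0.25 uM final NKH477.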
Test [17] addresses Beta-2 adrenergic receptor (Homo sapiens) (UniProt P07550). Briefly: Adrenergic beta2 receptor (ADRB2) small molecule antagonists, cell-based qHTS assay (AID 1963592). Further: series mostly up to about 92 µM; nearly all actives have a fitted effect of over 50% in size. Put shortly:
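Assay format: CHO-ADRB2 cells, 18-20hr seeding at 37C/5% CO2, then compound plus 1nM isoproterenol agonist mix for 0.5hr RT. Homogeneous time-resolved fluorescence cAMP detection after 1hr, expressed as 665/615 nm ratio.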

Test [18] deals with D(2) dopamine receptor (Homo sapiens) (UniProt P14416). The test is described as follows: Dopamine D2 receptor (DRD2) small molecule agonists, cell-based qHTS assay (AID 1963594). Further: nearly all actives have a fitted effect of over 35% in size. A digest of the protocol:
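HEK293 cells stably expressing human DRD2, pre-treated with PDE inhibitor Ro20-1724 (0.1 mM final) and compound 10 min at room temperature, then stimulated with NKH477 (200nM […]) for 30 min. cAMP read by HTRF (665/620 nm).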

The target of test [19] is Beta-2 adrenergic receptor (Homo sapiens) (UniProt P07550). The test is described as follows: Adrenergic beta2 receptor (ADRB2) small molecule agonists, cell-based qHTS assay (AID 1963593).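 Further: CHO cells stably overexpressing human ADRB2.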 Put shortly:
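CHO cells stably over-expressing ADRB2 were plated overnight at 37C, then dosed with compounds plus a stimulation mix containing 100uM IBMX and 25uM Ro-20-1724 for 0.5hr at room temperature. cAMP was measured by HTRF competition, 1hr.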

The target of test [20] is D(2) dopamine receptor (Homo sapiens) (UniProt P14416). The test is described as follows: Dopamine D2 receptor (DRD2) small molecule antagonists, cell-based qHTS assay (AID 1963595; active means well fitted inhibition curve with a large enough effect in the signal ratio in the repeat runs, with a control signal flat; the % refers to the signal ratio; further: potency means the concentration at half of the fitted maximal effect). A digest of the protocol:
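Readout: HTRF cAMP, cAMP-d2 competing with cellular cAMP for anti-cAMP cryptate, read after 1 h. Cells: DRD2-HEK293. Conditions: 0.1 mM Ro20-1724, 12 nM quinpirole, 200 nM NKH477, 30 min RT.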

D(2) dopamine receptor (Homo sapiens), sequence (P14416 whole entry, looked up): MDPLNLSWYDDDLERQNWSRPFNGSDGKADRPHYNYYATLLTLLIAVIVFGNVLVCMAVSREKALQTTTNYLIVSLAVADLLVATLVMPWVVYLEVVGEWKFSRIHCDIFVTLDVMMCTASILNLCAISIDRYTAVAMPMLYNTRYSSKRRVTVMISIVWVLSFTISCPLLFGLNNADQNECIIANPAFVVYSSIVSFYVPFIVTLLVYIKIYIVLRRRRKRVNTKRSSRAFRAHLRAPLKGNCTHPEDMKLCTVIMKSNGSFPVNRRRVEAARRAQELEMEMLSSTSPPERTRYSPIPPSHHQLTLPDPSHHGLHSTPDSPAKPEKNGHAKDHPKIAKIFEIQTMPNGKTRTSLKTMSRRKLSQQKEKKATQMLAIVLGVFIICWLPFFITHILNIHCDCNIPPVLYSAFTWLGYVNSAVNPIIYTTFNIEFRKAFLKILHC
Muscarinic acetylcholine receptor M1 (Homo sapiens), sequence (P11229 whole entry, looked up): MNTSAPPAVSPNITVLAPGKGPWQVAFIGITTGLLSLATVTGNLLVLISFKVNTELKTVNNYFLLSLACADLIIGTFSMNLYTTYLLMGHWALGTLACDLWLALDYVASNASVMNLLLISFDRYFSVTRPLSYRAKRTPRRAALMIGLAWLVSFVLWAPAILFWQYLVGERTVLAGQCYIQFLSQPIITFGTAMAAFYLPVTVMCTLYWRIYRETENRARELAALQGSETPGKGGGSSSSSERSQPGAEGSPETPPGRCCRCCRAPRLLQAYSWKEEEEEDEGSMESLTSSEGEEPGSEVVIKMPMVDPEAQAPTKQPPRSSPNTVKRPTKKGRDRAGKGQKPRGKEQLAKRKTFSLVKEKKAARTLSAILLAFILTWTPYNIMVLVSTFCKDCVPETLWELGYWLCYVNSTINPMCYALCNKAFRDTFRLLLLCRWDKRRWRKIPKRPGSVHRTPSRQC
Gonadotropin-releasing hormone receptor (Homo sapiens), sequence (P30968 whole entry, looked up): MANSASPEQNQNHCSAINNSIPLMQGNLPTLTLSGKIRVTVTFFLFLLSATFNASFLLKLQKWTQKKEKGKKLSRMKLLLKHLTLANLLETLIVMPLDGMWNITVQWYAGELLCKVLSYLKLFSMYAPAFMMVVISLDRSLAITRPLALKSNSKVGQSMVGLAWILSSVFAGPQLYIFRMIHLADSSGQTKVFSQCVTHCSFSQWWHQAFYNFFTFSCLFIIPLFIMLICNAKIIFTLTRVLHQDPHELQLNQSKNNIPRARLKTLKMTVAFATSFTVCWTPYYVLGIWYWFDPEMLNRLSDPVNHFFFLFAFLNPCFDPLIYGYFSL
5-hydroxytryptamine receptor 2A (Homo sapiens), sequence (P28223 whole entry, looked up): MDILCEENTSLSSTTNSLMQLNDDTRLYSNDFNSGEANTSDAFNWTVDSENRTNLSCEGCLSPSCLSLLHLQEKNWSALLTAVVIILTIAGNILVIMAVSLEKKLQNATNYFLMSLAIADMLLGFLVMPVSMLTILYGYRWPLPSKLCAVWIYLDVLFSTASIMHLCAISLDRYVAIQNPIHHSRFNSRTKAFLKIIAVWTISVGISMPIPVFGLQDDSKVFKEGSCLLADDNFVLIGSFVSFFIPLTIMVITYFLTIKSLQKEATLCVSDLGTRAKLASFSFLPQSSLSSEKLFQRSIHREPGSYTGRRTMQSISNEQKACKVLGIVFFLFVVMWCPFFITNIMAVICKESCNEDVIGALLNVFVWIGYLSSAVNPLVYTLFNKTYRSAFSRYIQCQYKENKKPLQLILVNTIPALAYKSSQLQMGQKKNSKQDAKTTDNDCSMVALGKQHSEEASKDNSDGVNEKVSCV
Beta-2 adrenergic receptor (Homo sapiens), sequence (P07550 whole entry, looked up): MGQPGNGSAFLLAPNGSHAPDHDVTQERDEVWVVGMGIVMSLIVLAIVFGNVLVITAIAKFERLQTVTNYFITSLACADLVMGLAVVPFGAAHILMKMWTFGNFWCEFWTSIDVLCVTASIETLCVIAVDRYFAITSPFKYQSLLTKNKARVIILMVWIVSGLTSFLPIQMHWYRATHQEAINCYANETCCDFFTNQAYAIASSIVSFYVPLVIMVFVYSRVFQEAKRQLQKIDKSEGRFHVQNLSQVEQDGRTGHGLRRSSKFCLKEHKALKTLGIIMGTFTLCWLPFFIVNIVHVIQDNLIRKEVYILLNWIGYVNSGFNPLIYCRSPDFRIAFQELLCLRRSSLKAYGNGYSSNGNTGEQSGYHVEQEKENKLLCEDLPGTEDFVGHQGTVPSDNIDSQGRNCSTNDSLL

Take `C[C@@H]1O[C@@H](OC[C@H]2O[C@@H](Oc3c(-c4ccc(O)c(O)c4)oc4cc(O)cc(O)c4c3=O)[C@H](O)[C@@H](O)[C@@H]2O)[C@H](O)[C@H](O)[C@H]1O`: the Potency entry in [1], in test [2], in test [3], in test [4], in test [5] and in test [6] was “inactive” each time. The Potency result in test [7], in test [8], in [9], in [10], in test [11] and in test [12] was “inactive” throughout. The Potency result in test [13], in test [14], in test [15], in test [16], in [17] and in test [18] was “inactive” throughout.
Regarding `Cc1ccccc1S(=O)(=O)O`, the Potency entry in test [1], in test [2], in test [3], in test [4], in [5] and in [6] was “inactive” in each case. The Potency result in test [7], in test [8], in [9], in [10], in [11] and in [12] was “inactive” in each case. In addition, the Potency result in test [13], in [14], in test [16], in test [17], in [19] and in test [18] was “inactive” throughout. Further, the Potency entry in [20] is “inactive”.
As to `O=Cc1ccc(F)cc1`, the Potency entry in [1], in [2], in test [3], in test [4], in test [5] and in test [6] was “inactive” throughout. The Potency result in [7], in test [8], in test [9], in test [10], in test [11] and in test [12] was “inactive” throughout. Moreover, the Potency result in test [13], in test [14], in test [15], in test [17], in test [18] and in test [20] was “inactive” each time.
Turning to `Clc1ccc2c(c1)C(N1CCNCC1)=Nc1ccccc1O2`, the Potency in [1] was 61.1 µM (active); in [20], 13.7 µM (active) and 8.41 µM (active). Besides, the Potency entry in [2], in [3], in test [7], in test [8], in [15] and in test [16] was “inactive” each time. In addition, the Potency result in test [17] and in test [18] was “inactive” throughout.
As to `CC1=C(C=O)C(C)(C)CC=C1`, the Potency result in [1], in test [2], in [3], in [4], in test [5] and in test [6] was “inactive” in each case. The Potency result in [7], in [8], in test [9], in [10], in [11] and in [12] was “inactive” each time. For the same compound, the Potency result in test [13], in test [15], in [16], in test [17], in [19] and in test [18] was “inactive” in each case.
Consider `COc1c2ccoc2cc2oc(=O)ccc12`, for which the Potency entry in test [1], in test [2], in test [3], in [7], in [8] and in [9] was “inactive” in each case. Further, the Potency entry in test [10], in test [11], in [12], in test [13], in [14] and in [15] was “inactive” in each case. Also, the Potency result in test [16], in test [19], in [18] and in test [20] was “inactive” in each case.
Regarding `CNCCO`, the Potency result in test [1], in test [2], in test [3], in [4], in [5] and in test [6] was “inactive” each time. Moreover, the Potency entry in test [7], in [8], in test [9], in test [10], in [11] and in test [12] was “inactive” in each case. Moreover, the Potency entry in [13], in test [14], in test [15], in test [16], in test [17] and in test [19] was “inactive” throughout. Besides, the Potency entry in test [18] and in test [20] was “inactive” throughout.
Regarding `COC(=O)c1ccccc1C(=O)O`, the Potency entry in [1], in test [2], in [3], in [4], in test [5] and in test [6] was “inactive” throughout. Moreover, the Potency result in test [7], in test [8], in test [9], in [10], in test [11] and in [12] was “inactive” each time. For the same compound, the Potency entry in test [13], in test [14], in test [16], in test [17], in [19] and in test [18] was “inactive” throughout. The Potency result in test [20] is “inactive”.
